Screening results: PubChem BioAssay, National Center for Advancing Translational Sciences (NCATS)
D1 antagonist = antagonists of human D1 dopamine receptor; P21728; HEK293 TREx D1 cells, calcium flux, dopamine EC80; active compounds read low; activity change, negative = inhibition, % at 10 µM; 3.2% of 360,000 active; in the data active = activity change below about -30%; note: % is set by controls: 0 for no effect and ±100 for the full control effect
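After overnight tetracycline induction at 30 C, force-coupled D1 HEK293 cells took up a no-wash calcium dye at room temperature. Compounds were added and monitored 180 s, and the response to EC80 dopamine was then recorded.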
D3 antag = D3 dopamine receptor (human) antagonism; max response, negative = inhibition, %; P35462; D3R cells, DiscoveRx beta-arrestin luminescence, antagonist mode; active compounds read low; 2.5% of 360,000 active; in the data active = max response below about -50%; inconclusive = no clear call, values can overlap the other calls; note: % is set by controls: 0 for no effect and ±100 for the full control effect
Target sequence (P35462 whole entry, looked up): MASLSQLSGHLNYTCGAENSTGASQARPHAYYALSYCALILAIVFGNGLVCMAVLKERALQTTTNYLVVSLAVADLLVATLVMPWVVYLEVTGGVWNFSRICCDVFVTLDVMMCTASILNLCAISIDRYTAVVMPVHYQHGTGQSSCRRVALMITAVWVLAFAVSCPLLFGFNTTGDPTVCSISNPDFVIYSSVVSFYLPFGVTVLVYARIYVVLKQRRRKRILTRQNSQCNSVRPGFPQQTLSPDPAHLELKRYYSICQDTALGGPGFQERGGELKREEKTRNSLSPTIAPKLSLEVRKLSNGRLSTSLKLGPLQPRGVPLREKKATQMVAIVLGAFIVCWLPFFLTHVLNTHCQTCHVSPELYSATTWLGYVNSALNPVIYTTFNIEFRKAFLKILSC
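Cells plated overnight at 1500 cells/well, then exposed to library compounds with dopamine controls for 90 minutes at 37 degrees C. DiscoveRx reagent added for 30–60 minutes at room temperature; luminescence read, quantitative HTS format.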
D1 agonist = agonists of human D1 dopamine receptor. P21728. HEK293 T-REx D1 cells, calcium flux, agonist mode. activation, % at 2 µM. 1% of 360,000 active; in the data active = activation above about 30%; note: 0% is about no effect
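Inducible HEK293 T-REx D1 cells, force-coupled to calcium signalling, were plated at 4000 cells/well with tetracycline and held overnight at 30 C. After no-wash calcium dye loading, compound-evoked calcium rise over 180 s flagged agonists.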
D3 ag = activates the human D3 dopamine receptor. P35462. D3R DiscoveRx beta-arrestin cells, luminescence, 90 min. max activation, %. 0.58% of 410,000 active. AID 652048; in the data active = max activation above about 30%; note: 0% is about no effect
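Agonist mode: compounds and dopamine controls were applied to plated cells for 90 min at 37 degrees C after an overnight attachment at 1500 cells/well. Luminescent read-out followed 30 - 60 minutes at room temperature with DiscoveRx detection reagent.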
D1 PAM = enhances dopamine response at the human D1 receptor; 0.036% of 360,000 active; potentiation, % at 10 µM; HEK293 TREx D1 cells, calcium flux, dopamine EC20 potentiation; P21728; in the data active = potentiation above about 30%; note: 0% is about no effect
* = called active by the depositor; ? = inconclusive; / = no result shown; ! = not confirmed by another sample. Most compounds without a hit are left out; they make up all but 6% or so of the library.

SMILES | D1 antagonist | D3 antag | D1 agonist | D3 ag | D1 PAM
COc1ccccc1-n1c(=O)n(C)c2c(C(N)=O)nc(-c3cc(OC)c(OC)c(OC)c3)nc21 | 6 | / | 2 | 6 | -2
O=C(Cn1nc(N2CCN(c3ccccc3)CC2)ccc1=O)NCc1ccccc1F | -37* | / | 0 | 1 | -3
Cc1nc(CN(C)C(=O)C2CCC(=O)N(CCc3cccc(F)c3)C2)cs1 (centres undefined) | 0 | 6 | 4 | 1 | -8
COc1cccc(-n2c(SCc3ccccc3C)nc3c([nH]c4ccccc43)c2=O)c1 | 16 | / | 2 | 1 | -5
Cc1cccc2c1-c1sc(C(=O)N3CCN(c4ccccc4)CC3)cc1CO2 | -32* | / | 4 | -4 | -4
CC(C)c1ccc(NC(=S)NC2CCCCCC2)cc1 | -7 | ? | 5 | -18 | -4
COc1cc(N2CCCC2)c(OC)cc1/C=C1/NC(=S)NC1=O | -35* | -13 | 183* | -6 | -2
C=CCn1c(C)cc(C(=O)CSc2nnc3c(Cl)cc(Cl)cn23)c1C | -25 | -22 | 0 | -8 | -7
CCN(Cc1ccccc1)S(=O)(=O)c1ccc(N2CCCCS2(=O)=O)cc1 | -31* | / | 12 | -8 | 1
CCC(=O)Nc1cccc(NC(=S)NC(=O)c2cccc(C)c2)c1 | -38* | -6 | 9 | -1 | 1
Cc1ccc(P(=O)(O)c2ccc(C)cc2)cc1 | -7 | -20 | 3 | -9 | -4
CN(C)CCOC(=O)COc1ccc(Cl)cc1 | 12 | -9 | 0 | 45*! | -5
CCSc1nc2ccccc2c(OCc2ccc(Cl)cc2)c1C(=O)OC | -4 | / | 18 | 16 | 1
CCOc1ccc2oc(=O)cc(CN3CCN(c4ccc(OC)cc4)CC3)c2c1 | -16 | / | 6 | -1 | 0
COc1ccc(-n2nc3c(c2NC(=O)COc2ccccc2F)CS(=O)(=O)C3)cc1 | -38* | -6 | 0 | 12 | -2
O=C(CN1C(=O)/C(=C/c2ccc(C(F)(F)F)cc2)Sc2ccccc21)NCCCN1CCOCC1 | -34* | -21 | 16 | -5 | -9
O=C(CNC(=O)c1ccccc1O)N/N=C/c1cc(Br)ccc1OC(=O)/C=C/c1ccco1 | -33* | ? | 7 | -20 | -8
O=C(CSc1nc2sc3c(c2c(=O)[nH]1)CCCC3)Nc1ccccc1F | -11 | / | 5 | 0 | 1
CCC(CC)C(=O)Nc1cccc(C(=O)N2CCOCC2)c1 | -32* | -12 | 2 | -2 | 0
CCN(C(=O)Cn1nc2c3cc(F)ccc3n(Cc3cccc(C)c3)cc-2c1=O)c1cccc(C)c1 | 8 | / | 2 | 2 | 0
O=C(c1ccco1)N(Cc1ccc(Cl)cc1)C1CCS(=O)(=O)C1 (centres undefined) | -3 | -4 | 2 | 38* | -4
CCn1c(SCC(=O)N2CCCc3ccccc32)nnc1-c1c[nH]c2ccccc12 | 8 | -51* | 3 | -5 | -9
CC(=O)C1=C(O)C(=O)N(Cc2ccccc2)C1c1ccccc1F (centres undefined) | -6 | 15 | 1 | 3 | -6
Cc1ccc(N=C2NC(=O)/C(=C/c3cn(C)c4ccccc34)S2)cc1C | -99* | ? | 54* | -11 | -2
COc1ccc(Cn2c(SCc3ccc(C(=O)NC(C)C)cc3)nc3cccnc32)cc1 | 4 | / | -1 | -5 | 2
SMILES | D1 antagonist | D3 antag | D1 agonist | D3 ag | D1 PAM
COc1ccccc1CNC(=O)CCC1N=C2c3ccccc3N=C(SCC(N)=O)N2C1=O (centres undefined) | -37* | / | -1 | -11 | -3
CC(Sc1nnc(Cc2cccs2)n1C1CCCCC1)C(N)=O (centres undefined) | 0 | -23 | 3 | -2 | 4
CCc1ccccc1NC(=O)c1cnc2sc(N3CCCC3)nn2c1=O | 14 | / | 3 | 7 | -4
Cc1ccccc1NC(=O)c1ccc(Cn2cc([N+](=O)[O-])cn2)o1 | -13 | 0 | 2 | -1 | -2
Cc1ccc(CNC(=O)c2c3c(nc4ccccc24)C(=O)N(C2CCCCC2)C3)cc1 | 7 | / | 1 | 10 | -2
COc1ccc2nc(N(CCN(C)C)C(=O)c3ccc(C(=O)c4ccccc4)cc3)sc2c1 | 6 | -15 | 6 | 0 | -3
OCCNc1ncnc2c1c(-c1ccccc1)c(-c1ccccc1)n2Cc1ccco1 | -2 | -4 | 3 | 1 | -4
COc1ccc2c(c1)CCc1c(C(=O)Nc3c(C)nn(Cc4c(Cl)cccc4Cl)c3C)noc1-2 | -24 | / | 7 | 4 | 0
CCCCNCC#CCOc1cc(C)ccc1C(C)C | 6 | -52* | 87* | 0 | -2
O=C(CNC(=O)c1ccccc1)N/N=C/c1ccccc1Cl | -3 | 5 | 0 | -4 | 32*
CC1=NN(C(=O)c2ccc(Br)cc2)C(O)(C(F)(F)OC(F)(F)F)C1 (centres undefined) | -14 | 4 | 5 | 7 | 1
CCOc1ccc(-c2c(C)nn3c(C)c(C(=O)NCC(C)c4ccccc4)cnc23)cc1OCC (centres undefined) | -6 | / | 5 | 3 | -7
CC1Sc2ccc(S(=O)(=O)N3CCC(C(=O)NCC(C)c4ccccc4)CC3)cc2NC1=O (centres undefined) | -76* | 6 | 2 | -3 | -22
Cc1cccc(-c2nc3c4ccccc4nc(NCc4ccccc4Cl)n3n2)c1 | 5 | / | 2 | -15 | -5
CC(C)(C)c1ccc(C(=O)CS(=O)(=O)c2ccccc2)cc1 | -38* | 0 | 6 | -6 | -6
CC(=O)Nc1ccc(NC(C)=O)s1 | -34* | -4 | 2 | -8 | -5
O=C(Nc1cccc(F)c1)NC1CCN(Cc2ccccc2)CC1 | / | -82* | 10 | -10 | -5
Cn1c(=O)oc2cc(S(=O)(=O)N3CCCc4ccccc43)ccc21 | -17 | -1 | 7 | 4 | /
Cc1ccc(S(=O)(=O)N2CCCN(C(C)c3nc4ccccc4c(=O)[nH]3)CC2)cc1 (centres undefined) | -38* | -4 | 2 | -1 | -5
Cc1cccc(C2=NN(c3ccccc3)[C@H](CO)[C@H]2c2ccccc2)c1 | / | 14 | / | 42* | /
Cc1ccc(S(=O)(=O)Nc2nc3n(n2)C(c2ccc(Cl)cc2)C=C(c2ccccc2)N3)cc1 (centres undefined) | 19 | / | 11 | 15 | -1
COc1ccccc1C(=O)Nc1c(C(=O)NC(C)(C)C)oc2ccccc12 | 64 | / | 33* | 5 | 33*
O=c1[nH]c2cc3ccccc3cc2nc1-c1nnnn1C1CCCC1 | / | -68* | / | -15 | /
CCOC(=O)C(=CNc1cccc(C)c1C)C(=O)OCC | 14 | 40 | 3 | 39* | 1
CN(C)c1ccc(CNC(=O)c2cccc(NC(=O)N3CCSc4ncccc43)c2)cc1 | -23 | / | 0 | 7 | -2
CC(=O)N1CN(C2CCS(=O)(=O)C2)Cc2c1sc1c2CCCC1 (centres undefined) | -7 | -56* | 1 | 9 | 2
O=[N+]([O-])c1ccc(N2CCN(C(=S)Nc3ccc(F)cc3)CC2)cc1 | -34* | -12 | 8 | -2 | -5
